The values below come from PubChem BioAssay (NCATS).

Activity calls are given as the source filed them. A call without a number means that no potency is given here. Calls come from the whole dose curve; as a rule, active = well fitted cell-killing curve with a large enough effect; inconclusive = small, poorly fitted or top-dose-only effect; inactive = flat fitted curve, though single readings scatter.
Potency is the fitted concentration of half-maximal effect.

This test can be described thus: Cell Viability - LYMP1-002 - Assay at 24 hr (AID 993). The following applies: LYMP1-002 lymphoblastoid cells viability; series mostly up to 92.2 µM. From the text:
NIH Chemical Genomics Center [NCGC]
NIH Molecular Libraries Screening Centers Network [MLSCN]
National Institutes of Environmental Health Sciences [NIEHS]
National Toxicology Program [NTP]
We have developed a 1536-well cell-based assay for quantitative high throughput screening (qHTS) against a number of cell lines to determine in vitro cytotoxicity of small molecules. This particular assay uses a human lymphoblastoid cell line (LYMP1-002) purchased from Coriell Institute for Medical Research.
NCGC Assay Protocol Summary:
The CellTiter-Glo luminescent cell viability assay (Promega) is a homogeneous method to measure the number of viable cells in culture. The end point readout of this assay is based on quantitation of intracellular ATP, an indicator of metabolic activity, using the luciferase reaction. Luciferase catalyzes the oxidation of beetle Luciferin to oxyluciferin and light in the presence of ATP. The luminescent signal is proportional to amount of ATP present.
Using the CellTiter-Glo luminescent cell viability assay, the amount of cellular ATP was measured in the lymphoblastoid cell line with complete culture medium following compound treatment for 24 hours. The assay was performed in opaque white Kalypsys 1536-well plates. In the screen, tetraoctylammonium bromide was used as positive control. Library compounds were measured for their ability to cause acute toxicity in the cell line, as reflected by a decrease in intracellular ATP levels, in a concentration-dependent manner. […] AC50 values were determined from concentration-response data modeled with the standard Hill equation.
qHTS protocol for CellTiter Glo lymphoblastoid cellular assay
[Step] [Parameter] [Value] [Description]
1. Reagent; 5 uL; 2500 lymphoblastoid cells/well
2. Time; 5 hr; 37 C incubation
4. Controls; 23 nL; Tetraoctylammonium bromide 6.4pM to 92 uM
5. Time; 24 hr; 37 C incubation
6. Reagent; 5 uL; CellTiter Glo reagent
7. Time; 30 min; Room Temperature
8. Detection; Luminescence; Viewlux plate reader
Keywords: cell viability, cytotoxicity, lymphoblastoid cell line, luminescence, NTPHTS, NTPHTS_NCGC, NIEHS, DSSTox, MLSMR, MLSCN, NIH Roadmap, qHTS, NCGC
As for `O=C(O)c1cc(O)c2c(c1)C(=O)c1cccc(O)c1C2=O`, the Potency result is “inactive”. With `O=c1c(O)c(-c2ccc(O)cc2)oc2cc(O)cc(O)c12`, the Potency entry was “inactive”. On to `CC(=O)c1ccc(S(=O)(=O)NC(=O)NC2CCCCC2)cc1`, for which the Potency result was “inactive”. The same measure for `CCCCC1C(=O)N(c2ccccc2)N(c2ccccc2)C1=O`: “inactive”. Regarding `O=C1NC(=O)C(c2ccccc2)(c2ccccc2)N1`, the Potency entry is “inactive”. Regarding `CCCNC(=O)NS(=O)(=O)c1ccc(Cl)cc1`, the Potency result is “inactive”. On to `CC1=C(/C=C/C(C)=C/C=C/C(C)=C/C(=O)Nc2ccc(O)cc2)C(C)(C)CCC1`, for which the Potency was 50.1 µM (active). For `CN(C)CCC(c1ccccc1)c1ccccn1` (centres undefined), the Potency entry was “inactive”.

Regarding `CC(=O)O[C@]1(C(C)=O)CC[C@H]2[C@@H]3C=C(Cl)C4=CC(=O)[C@@H]5C[C@@H]5[C@]4(C)[C@H]3CC[C@@]21C`, the Potency entry is “inactive”. On to `O=C(O)Cc1cccc2ccccc12`, for which the Potency entry is “inactive”.

For the compound `O=c1[nH]cnc2c1ncn2[C@H]1CC[C@@H](CO)O1`, the Potency entry is “inactive”. Consider `O=c1c(-c2ccc(O)cc2)coc2cc(O)ccc12`, for which the Potency entry was “inactive”. Consider `CCn1cc(C(=O)O)c(=O)c2ccc(C)nc21`, for which the Potency entry is “inactive”.

In the case of `CC/C(=C(\c1ccccc1)c1ccc(OCCN(C)C)cc1)c1ccccc1`, the Potency was 50.1 µM (active).
